Test results published in PubChem BioAssay AID687014 (The Scripps Research Institute Molecular Screening Center, 2013).
Values joined by “and” are separate entries in the source; they are usually repeats but may differ in a detail not shown here. Identical values can stand only once. Among all 370,000 compounds or so, about 6,800 (1.8%) were called active. This is one part of a sample in which actives are shown more often than they occur.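 How the source made its calls: active means activation above a cutoff set at the mean of all screened compounds plus 3 SD (cut at about 10% in these data); inactive means the rest.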

tested on: Nuclear hormone receptor DAF-12 (Heterodera glycines), GAL4 fusion; assay: hgDAF-12 GAL4 fusion reporter activation – cell-based, luminescence, HEK293, UAS-luciferase, primary screen (AID 687014); conditions: HEK293 GAL4-hgDAF12 UAS-luciferase reporter, agonist luminescence; at 6.8 µM; hits give high values; normalized to butyrate control;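 further: 0% = DMSO wells and 100% = sodium butyrate wells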

Structure (SMILES)	activation
COC[C@@H]1CCCN1c1ccc2c(c1)O[C@H](C)CCN(C1CC1)S2(=O)=O	1.95% (inactive)
COC(=O)c1cc2c(N)c(C(=O)c3ccc(Cl)cc3)sc2nc1C(OC)OC	-0.74% (inactive)
CCOc1cccc(C(=O)Nc2cnn(Cc3ccccc3)c2)c1	2.99% (inactive)
CCOC(=O)C1CCN(C(=O)COC(=O)C2CCN(S(=O)(=O)c3ccc4c(c3)OCCO4)CC2)CC1	1.65% (inactive)
O=C(C1CCN(S(=O)(=O)c2ccccc2)CC1)N1CCN(C2CCCCC2)CC1	-4.1% (inactive)
CCN(C(=O)[C@@H](C1CC1)[C@@H](O)c1ccc2ccccc2c1)c1ccccc1	-0.8% (inactive)
COC(=O)Nc1nc2ccc(C(=O)C3CC3)cc2[nH]1	6.35% (inactive)
COc1ccc(CN2CCCC(C(=O)c3ccc(Cl)cc3)C2)cc1Cn1cncn1 (stereo not drawn)	-0.88% (inactive)
Cc1cccc(-n2c(O)c(C=Nc3ccccc3N)c(=O)[nH]c2=O)c1	14.9% (active)
COc1ccc(Cn2cc(COC(=O)N(C)Cc3ccccc3)nn2)cc1	2.67% (inactive)
O=C(NC1CCC1)c1ccc(C#Cc2cccc(F)c2)c[n+]1[O-]	4.83% (inactive)
O=[N+]([O-])c1cc(C(F)(F)F)ccc1NN=C1CCCC1	0.04% (inactive)
O=C1Nc2ccccc2OC1CC(=O)N1CCCCCCC1 (stereo not drawn)	3.97% (inactive)
CCC(C)(C)C1CCC(=NNC(=O)c2ccc(Br)o2)CC1 (stereo not drawn)	7.56% (inactive)
Cc1ccc(NC(=O)c2oc3ccccc3c2C)c([N+](=O)[O-])c1	0.32% (inactive)
CCOC(=O)c1ccc(CS(=O)c2ccc(Cl)cc2)o1 (stereo not drawn)	-2.05% (inactive)
Cc1cc(-c2ccccc2)n2nc(C)c(-c3ccccc3)c2n1	0.2% (inactive)
Cc1csc(SCC(=O)Nc2sccc2C#N)n1	17.8% (active)
Cc1ccc2nc(-c3ccc(SCC(=O)Nc4cc(C)on4)nc3)[nH]c2c1	15.3% (active)
CC(C)CNC(=O)OCc1cn(Cc2ccc(F)cc2)nn1	0.8% (inactive)
O=S1(=O)c2c(cccc2N2CCCCC2)O[C@H](COCc2ccccc2)CN1C1CC1	-1.38% (inactive)
CN1C(=O)C2CC(O)C(SC3CC4C(=O)N(C)C(=O)C4CC3O)CC2C1=O (stereo not drawn)	-0.94% (inactive)
COC(=O)C[C@@H]1CC[C@H]2[C@@H](COc3ccc(NS(=O)(=O)CC(F)(F)F)cc3C(=O)N2C)O1	-0.04% (inactive)
CN1C(=O)c2cc(NS(C)(=O)=O)ccc2OC[C@@H]2O[C@@H](CC(=O)NCc3ccc(-c4ccccc4)cc3)CC[C@H]21	-3.14% (inactive)

Structure (SMILES)	activation
Cc1cc2nc(SCCN3CCOCC3)[nH]c2cc1C	11.8% (active)
CC1CCN(C(=O)COC(=O)c2cc(=O)[nH]c3ccccc23)CC1	12.3% (active)
COc1cc(CN2CCNC(=O)C2CC(=O)NCCc2ncccc2C)cc(OC)c1 (stereo not drawn)	-1.06% (inactive)
O=C(NNC(=O)c1ccc(Cl)cc1Cl)c1cccs1	18.7% (active)
O=C(Nc1ccn(Cc2ccccc2)n1)c1cccc(F)c1	20% (active)
COc1cc2c(cc1OC)/C(=C/C(=O)c1ccc(NC(C)=O)cc1)NCC2	0.96% (inactive)
CC1CN(C(=S)Nc2ccc(S(N)(=O)=O)cc2)CC(C)O1 (stereo not drawn)	0.5% (inactive)
CCOC(=O)N1CCN(C(=O)C[C@@H]2C(=O)N(CCc3ccc(Cl)cc3)C3=CCCC[C@]32C(=O)OCC)CC1	-0.14% (inactive)
O=C(Nc1ccc(Br)cn1)c1ccc([N+](=O)[O-])cc1Cl	11.7% (active)
Cc1ccc(NC(=O)C2(N3CCC3=O)CCCCC2)cc1	-1.36% (inactive)
C=CCn1c(SCC(N)=O)nnc1-c1ccccc1OC	-1.84% (inactive)
c1ccc(-c2ccc3c(c2)NC(C2Nc4cc(-c5ccccc5)ccc4O2)O3)cc1 (stereo not drawn)	-0.29% (inactive)
COc1ccc(-c2cc3n(n2)CCc2nc4ccccc4n2-3)cc1	1.57% (inactive)
c1ccc(Cc2c(-c3ccco3)nc3c4ccccc4ccn23)cc1	22.7% (active)
Cc1ccc(C(=O)NC(=S)Nc2ccccc2C)cc1	12.1% (active)
Cc1ccc(C(=O)NNc2ncnc3ccccc23)cc1	16% (active)
O=C(NN1C(=O)C2C3C=CC(C4CC34)C2C1=O)c1ccc(Cl)cc1 (stereo not drawn)	0.35% (inactive)
COc1ccccc1C1C(C(N)=O)=C(C)Nc2nc(CCCO)nn21 (stereo not drawn)	0.62% (inactive)
Nc1[nH]c(C(=O)c2ccc(Br)cc2)c(-c2ccc3c(c2)OCO3)c1C(=O)NCCc1c[nH]c2ccccc12	1.89% (inactive)
O=C(Nc1ccc(F)cc1)c1cc2c(s1)CCCC2	10.8% (active)
COc1ccc(NC(=O)N2CCC(Cc3ccccc3)CC2)cc1	1.2% (inactive)
O=C(NC(=S)NC1CCCCC1)c1ccc(Cl)cc1	14.2% (active)
CCCc1ccc(OCc2ccc(C(=O)N/N=C/c3cccc([N+](=O)[O-])c3)o2)c(OC)c1	0.57% (inactive)
O=S(=O)(NCCc1csc(-c2ccccc2)n1)c1cccnc1	-0.11% (inactive)

Structure (SMILES)	activation
COc1ccccc1C(=O)NC1CCCCN(C(C)C)C1=O (stereo not drawn)	2.92% (inactive)
COc1ccc(NC(=S)N2N=CCC2c2ccccc2)cc1 (stereo not drawn)	16.5% (active)
Cc1nc(CNc2ncnc3ccc(-c4ccc5c(c4)OCO5)cc23)cs1	1.56% (inactive)
C=CCN(C)CC#Cc1ccccc1	-1.36% (inactive)
CC(=O)Nc1ccc(NC(=S)NC(=O)c2ccc([N+](=O)[O-])c(C)c2)cc1	-2.56% (inactive)
COc1ccc(CCNC(=O)NS(=O)(=O)c2ccc(C)cc2)cc1OC	-1.2% (inactive)
O=C(NC(=S)Nc1ccccc1C(=O)O)c1ccc(-c2ccc(Br)cc2)o1	-2.39% (inactive)
O=C(Nc1cccc(Cl)c1N1CCOCC1)c1ccc2c(c1)OCCO2	-1.47% (inactive)
COC(=O)C[C@@H]1C=C[C@@H](NC(=O)c2ccc3c(c2)OCO3)[C@@H](CO)O1	-0.93% (inactive)
CCCC[C@H]1C2CC(OC(=O)NCc3ccccc3)C(C2)[C@H]2CCCCN21 (stereo partly drawn)	-3.36% (inactive)
O=C(N/N=C\c1ccc(Br)cc1)c1ccc(Cn2cccn2)o1	10.5% (active)
COc1ccccc1N(CC(=O)N/N=C(\C)c1ccccc1O)S(=O)(=O)c1ccc(C)cc1	-1.9% (inactive)
CCn1c(SCCC(C)C)nnc1-c1c[nH]c2ccccc12	-2.13% (inactive)
NS(=O)(=O)c1ccc2nc(NC(=O)C3=COCCO3)sc2c1	12.8% (active)
Cc1ccc(C(=O)C(=S)N2CCOCC2)cc1	3.06% (inactive)
CC(CCN1CCC(C(O)(c2ccccc2)c2ccccc2)CC1)Oc1ccc(Cl)cc1 (stereo not drawn)	-0.38% (inactive)
C#CCN([C@@H](C)C(=O)OCC)S(=O)(=O)c1ccc(Br)cc1F	3.49% (inactive)
OC(c1ccccc1)(c1ccccc1)C1CCN(CCCOc2ccc(-c3ccsc3)cc2)CC1	-3.48% (inactive)
CCN1CCC(=NNC(=O)c2ccc(C)c([N+](=O)[O-])c2)CC1	-0.03% (inactive)
Cn1c(SCc2c(F)cccc2Cl)nnc1-c1cnccn1	8.5% (inactive)
Cc1cccc(/C(N)=N/OC(=O)c2ccccc2Cl)c1	22.6% (active)
CC(=O)c1sc(N)nc1C	1.06% (inactive) and 4.44% (inactive)
Clc1ccc2nc(CSc3ccccc3)cn2c1	15.8% (active)
C=CCN1C(=O)[C@H](CC(=O)NCCCN2CCCC2=O)[C@@]2(C(=O)OCC)CCCC=C12	-1.4% (inactive)

Structure (SMILES)	activation
O=C(NCc1cccs1)C1CCCN(S(=O)(=O)c2ccc([N+](=O)[O-])cc2)C1 (stereo not drawn)	-1.45% (inactive)
Cc1cc(C)nc(Nc2n[nH]c(-c3ccccc3N)n2)n1	12.2% (active)
C=CCN1C(=O)[C@@H](CC(=O)N2CCN(C(=O)c3ccco3)CC2)[C@]2(C(=O)OC)CCCCC=C12	0.44% (inactive)
CCCC(=O)NC(=S)Nc1ccc(CN2CCOCC2)cc1	0% (inactive)
CC(C)CNc1cccc2c1S(=O)(=O)N(Cc1cn(Cc3ccc(Cl)cc3)nn1)Cc1ccccc1O2	1.68% (inactive)
O=C(Oc1ccc([N+](=O)[O-])cc1)c1ccc2ccccc2n1	3.74% (inactive)
COc1cc(NC(=O)C2CCCN(S(=O)(=O)c3ccc(C(C)(C)C)cc3)C2)cc(OC)c1 (stereo not drawn)	4.12% (inactive)
CC[C@H](C)[C@H]1CNC(=O)C(=O)N1CC1CCN(CCc2ccc(OC)c(OC)c2)CC1	-1.21% (inactive)
O=C(CSc1nnc(-c2ccccn2)n1-c1ccc(Cl)cc1)Nc1ccccc1-c1ccccc1	-5.11% (inactive)
O=C(O)c1ccccc1CSc1nc2ccccc2s1	10.6% (active)
O=C(COC(=O)c1ccco1)Nc1ccc(Cl)cn1	0.37% (inactive)
CC1=C(C(=O)N2CCOCC2)CC(CC(=O)NCCCN(C)C)C(=O)N1Cc1ccc(C(C)(C)C)cc1 (stereo not drawn)	1.86% (inactive)
COC(=O)c1ccc(NC(=S)NN2CCOCC2)cc1	10.6% (active)
O=C(COC(=O)c1cnc(Cl)c(Cl)c1)NCc1ccco1	-3.41% (inactive)
COc1cccc(CNC(=O)CNS(=O)(=O)c2ccc3nc(C)sc3c2)c1OC	-1.09% (inactive)
CC(CCN1CCC(C(O)(c2ccccc2)c2ccccc2)CC1)Oc1ccc([N+](=O)[O-])cc1Cl (stereo not drawn)	4% (inactive)
CCOC(=O)N1CCN(S(=O)(=O)c2ccc(C(=O)Nc3ccc(F)cc3F)cc2)CC1	3.94% (inactive)
CCOC(=O)C1CCN(C(=O)C(C)(C)NC(=O)Nc2ccccc2Cl)CC1	0.66% (inactive)
CN(C)c1ccc(NC(=O)c2ccncc2)c2ccccc12	-2.36% (inactive)
Fc1cnc(N2CCOCC2)nc1NCc1ccccc1	-0.76% (inactive)
O=C(CCS(=O)(=O)c1ccccc1)Nc1ccc(Cl)c(Cl)c1	5% (inactive)
